Inconclusive results are not listed. Where a call stands in place of a potency, no number is given. Calls of active or inactive are those of the source. Calls follow the shape of the dose curve; as a rule, active = well fitted inhibition curve with a large enough effect; inconclusive = small, poorly fitted or top-dose-only effect; inactive = flat fitted curve, though single readings scatter.
Assays:
Test in all cases: qHTS profiling for inhibitors of Plasmodium falciparum proliferation (AID 504749); also: nearly all actives have a fitted effect of over 60% in size
Details in all cases: P. falciparum in erythrocytes, SYBR Green DNA, 72 h; series mostly up to 28.7 µM
CP237 = test system: CP237
Procedure, shortened: (§1)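 Three-day growth assay of blood-stage parasites in erythrocytes (0.3% parasitemia, 2.5% hematocrit) at 37 C, 5% CO2, quantified by SYBR Green DNA staining after overnight detergent lysis.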

CP238 = test system: CP238
Procedure, shortened: as §1

CP247 = test system: CP247
Procedure, shortened: as §1

CP250 = test system: CP250
Procedure, shortened: as §1

CP252 = test system: CP252
Procedure, shortened: as §1

CP256 = test system: CP256
Procedure, shortened: as §1

CP260 = test system: CP260
Procedure, shortened: as §1

CP262 = test system: CP262
Procedure, shortened: as §1

CP265 = test system: CP265
Procedure, shortened: as §1

CP266 = test system: CP266
Procedure, shortened: as §1
Potency is read from the fitted curve at half-maximal effect.

| SMILES | Potency (CP237) | Potency (CP238) | Potency (CP247) | Potency (CP250) | Potency (CP252) | Potency (CP256) | Potency (CP260) | Potency (CP262) | Potency (CP265) | Potency (CP266) |
| --- | --- | --- | --- | --- | --- | --- | --- | --- | --- | --- |
| COCC(=O)O[C@]1(CCN(C)CCCc2nc3ccccc3[nH]2)CCc2cc(F)ccc2[C@@H]1C(C)C | 0.199 µM (active) | 4.47 µM (active) | 3.55 µM (active) | 4.47 µM (active) | 4.47 µM (active) | 4.47 µM (active) | 1.58 µM (active) | 6.75 µM (active) | 4.47 µM (active) | 6.75 µM (active) |
| CCN(Cc1ccncc1)C(=O)C(CO)c1ccccc1 (stereo unspecified) | inactive | inactive | inactive | inactive | inactive | inactive | inactive | inactive | inactive | inactive |
| NC(=O)c1cn(Cc2c(F)cccc2F)nn1 | inactive | inactive | inactive | inactive | inactive | inactive | inactive | inactive | inactive | inactive |
| NC(=O)c1ncn([C@@H]2O[C@H](CO)[C@@H](O)[C@H]2O)c1O | inactive | inactive | inactive | inactive | inactive | inactive | inactive | inactive | inactive | inactive |
| C[N+](C)(C)CCOC(N)=O | inactive | inactive | inactive | inactive | inactive | inactive | inactive | inactive | inactive | inactive |
| OC(CCN1CCCCC1)(c1ccccc1)C1CCCCC1 (stereo unspecified) | inactive | inactive | inactive | inactive | inactive | inactive | – | inactive | – | inactive |
| CC(C)COCC(CN(Cc1ccccc1)c1ccccc1)N1CCCC1 (stereo unspecified) | 5.01 µM (active) | inactive | inactive | inactive | inactive | inactive | – | inactive | inactive | inactive |
| Cc1nc2c([nH]1)c(=O)n(C)c(=O)n2Cc1ccco1 | inactive | inactive | inactive | inactive | inactive | inactive | inactive | inactive | inactive | inactive |
| O=C(CCCN1CCC(O)(c2cccc(C(F)(F)F)c2)CC1)c1ccc(F)cc1 | 7.94 µM (active) | 12.6 µM (active) | 7.08 µM (active) | 10 µM (active) | – | – | 11.2 µM (active) | 10.7 µM (active) | 10 µM (active) | – |
| Brc1c(NC2=NCCN2)ccc2nccnc12 | inactive | inactive | inactive | inactive | inactive | inactive | – | inactive | – | inactive |
| CNC1(C)C2CCC(C2)C1(C)C (stereo unspecified) | 7.94 µM (active) | inactive | inactive | inactive | inactive | inactive | inactive | inactive | inactive | inactive |
| CC(=O)OCC1=C(C(=O)O)N2C(=O)[C@@H](NC(=O)Cc3cccs3)[C@H]2SC1 | inactive | inactive | inactive | inactive | inactive | inactive | inactive | inactive | inactive | inactive |
| CN(C)CC[C@@H](c1ccc(Br)cc1)c1ccccn1 | – | – | – | inactive | – | – | inactive | inactive | – | inactive |
| CN(C)C(=O)Oc1ccc[n+](C)c1 | inactive | inactive | – | inactive | inactive | inactive | inactive | inactive | inactive | inactive |
| Cc1nc2ccccn2c(=O)c1CCN1CCC(C(=O)c2ccc(F)cc2)CC1 | – | inactive | – | inactive | inactive | inactive | inactive | inactive | inactive | inactive |
| OCCN1CCN(CC/C=C2/c3ccccc3Sc3ccc(C(F)(F)F)cc32)CC1 | 10 µM (active) | – | 8.91 µM (active) | 12.6 µM (active) | 7.94 µM (active) | 3.98 µM (active) | 12.6 µM (active) | 6.01 µM (active) | – | – |

| SMILES | Potency (CP237) | Potency (CP238) | Potency (CP247) | Potency (CP250) | Potency (CP252) | Potency (CP256) | Potency (CP260) | Potency (CP262) | Potency (CP265) | Potency (CP266) |
| --- | --- | --- | --- | --- | --- | --- | --- | --- | --- | --- |
| c1cc(CN2CCCCC2)cc(OCCCNc2nc3ccccc3s2)c1 | – | – | – | – | – | – | – | inactive | – | – |
| CCC(=O)c1ccc2c(c1)N(CCCN(C)C)c1ccccc1S2 | – | – | – | inactive | – | – | 11.2 µM (active) | inactive | – | inactive |
| NC(N)=NC(=O)Cc1c(Cl)cccc1Cl | – | inactive | – | 7.08 µM (active) | – | 12.6 µM (active) | 10 µM (active) | 4.26 µM (active) | – | inactive |
| CCc1cccc(N(C)C(N)=Nc2cccc3ccccc23)c1 | – | – | – | – | – | – | – | inactive | – | – |
| O=C1CC2(CCCC2)CC(=O)N1CCCCN1CCN(c2ncccn2)CC1 | – | inactive | inactive | inactive | inactive | inactive | inactive | inactive | inactive | inactive |
| CCN(CC)CCOCCOC(=O)C1(c2ccccc2)CCCC1 | 2.51 µM (active) | – | – | – | inactive | 11.2 µM (active) | 11.2 µM (active) | inactive | 3.98 µM (active) | inactive |
| CN(C)CCN(Cc1cccs1)c1ccccn1 | 2 µM (active) | 11.2 µM (active) | – | – | – | – | – | inactive | 10 µM (active) | – |
| COC(=O)[C@H]1[C@H]2C[C@@H]3c4[nH]c5cc(OC)ccc5c4CCN3C[C@H]2C[C@@H](OC(=O)c2cc(OC)c(OC)c(OC)c2)[C@@H]1OC | 11.2 µM (active) | 11.2 µM (active) | 11.2 µM (active) | – | 11.2 µM (active) | – | 11.2 µM (active) | – | – | – |
| CCN(CC)CC(=O)Nc1c(C)cccc1C | – | inactive | inactive | inactive | inactive | inactive | inactive | inactive | inactive | inactive |
| CC(C)[N+](C)(CCOC(=O)C1c2ccccc2Oc2ccccc21)C(C)C | – | – | – | – | – | – | – | – | – | inactive |
| C[n+]1cc2c3c(ccc2c2ccc4cc5c(cc4c21)OCO5)OCO3 | inactive | inactive | – | inactive | – | – | – | – | – | inactive |
| CCCCCCCC/C=C\CCCCCCCC(=O)NCc1ccc(O)c(OC)c1 | – | – | 7.08 µM (active) | – | – | 11.2 µM (active) | – | inactive | 10 µM (active) | inactive |
| CN(C)C/C=C(/c1ccc(Br)cc1)c1cccnc1 | – | inactive | inactive | inactive | inactive | inactive | inactive | inactive | inactive | inactive |
| CC1=NS(=O)(=O)c2cc(Cl)ccc2N1 | inactive | – | – | – | – | – | inactive | inactive | inactive | inactive |
| CC1=C(C)C(=O)C(CCCCC#CCCCC#CCO)=C(C)C1=O | – | – | – | – | – | – | – | – | 10 µM (active) | – |
